We go through 95 compounds from PubChem BioAssay AID1851 (National Center for Advancing Translational Sciences (NCATS), 2009).

The campaign covered roughly 16,000 compounds. About 5,700 (36%) were called active. About 24% were inconclusive and are not listed. The list shows a part of the results. Unmarked numbers belong to inactive results. Calls come from the whole dose curve; as a rule, active = well fitted curve in the direction sought with a large enough effect; inconclusive = small, poorly fitted or top-dose-only effect, or effect the other way; inactive = no such curve, though single readings can be large or run the other way.
% is set by controls: 0 for no effect and ±100 for the full control effect.

Cytochrome P450 1A2 (Homo sapiens), sequence (P05177 whole entry, looked up): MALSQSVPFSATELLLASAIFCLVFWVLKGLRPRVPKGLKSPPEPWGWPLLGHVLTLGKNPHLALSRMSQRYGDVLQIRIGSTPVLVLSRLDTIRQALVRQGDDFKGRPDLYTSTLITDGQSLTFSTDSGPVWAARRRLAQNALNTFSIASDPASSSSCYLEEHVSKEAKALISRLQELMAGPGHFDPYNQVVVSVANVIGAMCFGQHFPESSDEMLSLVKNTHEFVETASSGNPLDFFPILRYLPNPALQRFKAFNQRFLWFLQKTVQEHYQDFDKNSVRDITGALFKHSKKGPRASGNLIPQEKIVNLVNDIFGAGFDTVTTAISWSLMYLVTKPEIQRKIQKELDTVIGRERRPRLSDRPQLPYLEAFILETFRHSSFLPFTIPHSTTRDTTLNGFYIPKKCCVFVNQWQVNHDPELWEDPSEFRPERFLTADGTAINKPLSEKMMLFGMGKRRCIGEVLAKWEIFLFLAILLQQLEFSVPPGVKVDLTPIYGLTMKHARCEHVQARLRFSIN

The assay has as its target Cytochrome P450 1A2 (Homo sapiens) (UniProt P05177). The assay can be described thus: Cytochrome panel assay with activity outcomes. To be noted: recombinant CYP, pro-luciferin dealkylation, luminescence, p450-cyp1a2; series mostly up to 57.1 µM.
As to `C=CC[C@@H]1C=C[C@H](Oc2ccc(C)cc2)[C@H](COC(=O)NCc2cccc3ccccc23)O1`, the activity, negative = inhibition was -8.02% [at 11.4 µM]. As to `CCCCN(C)CCCNC(=O)CS(=O)Cc1nc(-c2ccc(OC)c(OC)c2)oc1C` (stereo not given), the AC50 entry is “inactive”. For `Cc1ccc(N(C(C)C(=O)Nc2cc(Cl)ccc2Oc2ccccc2)S(C)(=O)=O)cc1` (stereo not given), the AC50 entry is “inactive”. Still for that read-out and setting: the result for `CCN1C(=O)C(O)(C2COC(C)(C)CC2=O)c2ccccc21` (stereo not given) reads “inactive”; that for `O=C1NC(c2ccc(Br)cc2)Nc2sc3c(c21)CCC3` (stereo not given), 2.51 µM (active); that for `CC(C)(C)C(=O)N1CCC(O)(CS(=O)(=O)Cc2ccc(Cl)cc2)CC1`, “inactive”. On the same count and under the same terms, the result for `CC(C)OCCCn1c(=S)[nH]c2ncccc2c1=O` reads 2.51 µM (active); that for `CCCc1nnc(NC(=O)CN2C(=O)C3C4C=CC(C4)C3C2=O)s1` (stereo not given), “inactive”; that for `Nc1nc(Br)c2c(F)cccc2c1-c1ccc(F)cc1`, 1.26 µM (active). Take `O=C(c1ccc(N2CCCCC2)c([N+](=O)[O-])c1)N(Cc1ccccc1)c1ccccn1`: the AC50 is 14.1 µM (active). The same measure, in the same setting: the result for `COc1ccc([N+](=O)[O-])cc1COc1ccc2c(-c3ccccc3)cc(=O)oc2c1` reads “inactive”. For `COc1ncc2ncc(=O)n(Cc3ccc(F)cc3)c2n1`, the AC50 was 12.6 µM (active). Same read-out and setting: the value for `CCN(CC)S(=O)(=O)c1ccc(OC)c(NC(=O)c2cc([N+](=O)[O-])ccc2Cl)c1` was “inactive”. In the case of `COC(=O)C[C@@H]1O[C@H]1[C@H](C)[C@@H](OC)C(C)C`, the activity, negative = inhibition was -6.59% [at 11.4 µM]. In the case of `Cc1noc(C)c1-c1nccc(N2CCOCC2)n1`, the AC50 was 0.631 µM (active). Consider `CCN(C(=O)COc1cc(=O)n(C)c2ccccc12)c1cccc(Cl)c1`, for which the AC50 is 15.8 µM (active). Consider `COc1ccc(OCC(=O)NNC(=O)c2ccc(-c3ccccc3)cc2)cc1`, for which the AC50 entry is “inactive”. Consider `COc1ccc(O[C@H]2C=C[C@@H](c3ccccc3)O[C@H]2COC(=O)CC/C(C)=N\O[C@@H](C)c2cn([C@H]3COC[C@H]3O)nn2)cc1`, for which the activity, negative = inhibition was -4.14% [at 11.4 µM].

As to `Cc1cc(Cl)ccc1OC(C)C(=O)Nc1ccc(S(=O)(=O)Nc2cnc3ccccc3n2)cc1` (stereo not given), the AC50 result was “inactive”. Still for that read-out and setting: the value for `COC(=O)COc1ccc2c(-c3cccc([N+](=O)[O-])c3)cc(=O)oc2c1` was 2 µM (active); that for `COC(=O)c1cc(NC(=O)/C=C/c2ccc3c(c2)OCO3)cc(C(=O)OC)c1` was 12.6 µM (active).

For `COc1ccc(C[C@@H]2c3cc(OC)c(OC)cc3CC[N@+]2(C)CCC(=O)OCCCCCOC(=O)CC[N@@+]2(C)CCc3cc(OC)c(OC)cc3[C@H]2Cc2ccc(OC)c(OC)c2)cc1OC`, the activity, negative = inhibition was 0.265% [at 25.6 µM]. Turning to `O=C(COc1cccc2ccccc12)N1c2ccccc2CCc2ccccc21`, the half-maximal activity concentration (AC50) is 6.31 µM (active). The same measure, in the same setting: the value for `COC(=O)N1CCC2(CCCN(C(=O)Nc3cccc(F)c3)C2)CC1` was “inactive”; that for `N#Cc1c(-c2ccccc2)cc(C2CC2)nc1SCC(=O)c1cccs1` was 0.562 µM (active); that for `Cc1ccc2[nH]c3c(c2c1)CN(C(=O)CN1c2ccc(F)cc2CCC1C)CC3` (stereo not given) was 5.62 µM (active). For the compound `COc1ccccc1N1CCN(CCCCNS(=O)(=O)c2cccc3c(N(C)C)cccc23)CC1`, the AC50 result was “inactive”. The same measure, in the same setting: the result for `O=S(=O)(c1ccccc1)c1cnc(-c2cccnc2)nc1-c1ccc(Cl)cc1Cl` reads 8.91 µM (active); that for `COc1cnc(NS(=O)(=O)c2ccc(N)cc2)nc1`, “inactive”; that for `CC(C)Oc1ccc(N2CC(C(=O)OCC(=O)NCc3ccccc3)CC2=O)cc1` (stereo not given), “inactive”. Same read-out and setting: the value for `COc1ccc(-n2c(C)n[nH]c2=O)cc1` was “inactive”.

On to `COCCN(C(=O)Nc1ccc(OC)cc1OC)C1CCN(C(C)=O)CC1`, for which the AC50 entry is “inactive”. On the same count and under the same terms, the result for `COc1ccc(-c2ccc(N)[n+](CCCC(=O)O)n2)cc1` reads “inactive”; that for `COc1ccc(Oc2ncc3ncc(=O)n(C[C@H]4CCCO4)c3n2)cc1`, 6.31 µM (active); that for `CN(CCc1ccccn1)Cc1ccc(Cl)cc1Cl`, 7.08 µM (active).

As to `CO[C@H]1COC(=O)CCC[C@H](C)[C@@H](OC)COC(=O)C/C=C\[C@@H]1C`, the activity, negative = inhibition was -4.49% [at 11.4 µM].

For the compound `O=C(NCCc1ccccn1)c1cc(C(=O)C2CCCCC2)c[nH]1`, the AC50 was 14.1 µM (active). With `CC(=O)Nc1ccc(NC(=O)Cn2c(-c3ccc(F)cc3)cnc2SCC(=O)Nc2c(C)cccc2C)cc1`, the AC50 result is “inactive”. The same measure, in the same setting: the value for `O=C(Nc1ccccc1)N1CCC2(CC1)CCN(C(=O)c1csnn1)CC2` was “inactive”; that for `COc1ccc(C(=O)Nc2cc(Cl)ccc2OC(=O)c2ccc(OC)cc2)cc1` was 10 µM (active); that for `COc1ccc2c(c1)CCc1c(C(=O)N3CCCCCC3)noc1-2` was 6.31 µM (active). On the same count and under the same terms, the result for `NCCOB(c1ccccc1)c1ccccc1` reads 15.8 µM (active); that for `Cc1cc(C)c(C)c(S(=O)(=O)ON2C(=O)c3ccccc3C2=O)c1C`, 28.2 µM (active). Still for that read-out and setting: the result for `FC(F)(F)c1nc2ccccc2nc1N/N=C/c1ccc(Cl)cc1` reads 1.41 µM (active); that for `CS(=O)(=O)N1CCC[C@@]2(CCN(c3ncccn3)C2)C1`, “inactive”; that for `CCCCN1CCC(n2c(=O)[nH]c3ccccc32)CC1`, “inactive”. Take `CCSc1nnc(-c2ccccc2NC(C)=O)c(=O)[nH]1`: the AC50 entry is “inactive”. The same measure, in the same setting: the result for `COc1ccc(Oc2ncc3nc(-c4ccc(F)cc4)c(=O)n(C)c3n2)cc1` reads 2 µM (active).

Turning to `CC1=C(C(N)=O)C(c2ccccc2)n2nc(-c3ccncc3)nc2N1` (stereo not given), the AC50 is 14.1 µM (active). Take `COc1ccc(-c2cc(C(=O)NCc3cccnc3)no2)cc1OC`: the AC50 was 20 µM (active). For the compound `Clc1ccccc1CSc1nnc(-c2ccncc2)o1`, the AC50 is 0.794 µM (active). On to `COc1ccc(-c2nc3cnc(OC)nc3n(C)c2=O)cc1`, for which the AC50 is 2.51 µM (active).

Consider `C/C(=N\NC(N)=O)c1ccc(Cl)cc1`, for which the AC50 was 3.16 µM (active). For `CC(=O)[C@H]([C@@H](c1ccccc1)N1CCOCC1)N1CCOCC1`, the activity, negative = inhibition was 2.19% [at 11.4 µM]. The same measure, in the same setting: the value for `CN(C)CCCn1c2ccccc2c2cnccc21` was -20% [at 2.29 µM]. Same read-out and setting: the value for `Oc1ccc(Cl)cc1Cc1cc(Cl)cc(Cc2cc(Cl)ccc2O)c1O` was -23.8% [at 2.29 µM].

In the case of `C[C@@H](CS(=O)(=O)Cc1ccccc1)C(N)=O`, the activity, negative = inhibition was -13.3% [at 11.4 µM]. In the case of `O=c1cc(-c2ccccc2)oc2cc(O)c(O)c(O)c12`, the AC50 is 0.501 µM (active).

On to `CCc1ccc(-c2ccc(C(=O)C(F)(F)F)[nH]2)cc1`, for which the AC50 is 1.12 µM (active). With `C/C(=C(/CCO)SSC[C@@H]1CCCO1)N(C=O)Cc1cnc(C)nc1N`, the activity, negative = inhibition is -10.8% [at 25.6 µM]. On to `COC(=O)[C@@]1(Cc2ccccc2)[C@H]2c3cc(C(=O)N4CCCC4)n(Cc4ccsc4Br)c3C[C@H]2CN1C(=O)c1ccccc1`, for which the AC50 result was “inactive”. Still for that read-out and setting: the value for `CCOC(=O)c1c(-c2ccccc2)csc1NC(=O)c1cccc(N2C(=O)CCC2=O)c1` was 8.91 µM (active); that for `C=CCSC[C@@H]1Nc2cc(Cl)c(S(N)(=O)=O)cc2S(=O)(=O)N1` was “inactive”. On to `N=c1nc(N)nc(N)n1-c1ccc(S(N)(=O)=O)cc1`, for which the activity, negative = inhibition was -3.8% [at 2.29 µM].

In the case of `CC1CC(=O)c2cnc(N)nc2C1` (stereo not given), the AC50 entry was “inactive”. As for `O=C(c1ccc2c(=O)n(CC3CCCO3)c(=S)[nH]c2c1)N1CCN(c2ccccc2)CC1` (stereo not given), the AC50 entry is “inactive”. Same read-out and setting: the result for `CCNCc1cc(OCC)c(OCC(=O)NCCc2ccccc2)cc1Cl` reads 1.78 µM (active); that for `O=C(OCc1nc2ccccc2s1)c1ccc(Br)s1`, 3.16 µM (active); that for `Cc1nc(NC(=O)c2ccccc2)sc1-c1csc(Nc2cccc(F)c2)n1`, 11.2 µM (active).

On to `O=C(O)Cc1ccc(O)c(O)c1`, for which the AC50 entry was “inactive”. Same read-out and setting: the result for `CC(=O)COc1ccc2c(C)c(C)c(=O)oc2c1` reads 1 µM (active); that for `N=C(N)S[C@H]1c2ccccc2-c2cc([N+](=O)[O-])ccc21`, 0.158 µM (active).

With `C[C@@]1(CCOCc2ccccc2)NC(=O)NC1=O`, the activity, negative = inhibition was -13.5% [at 11.4 µM]. On the same count and under the same terms, the result for `O=C1Nc2ccccc2C1=Nc1ccc(S(=O)(=O)Nc2nccs2)cc1` reads -18.2% [at 11.4 µM].

`Fc1ccc(C2CC(c3ccco3)=NN2c2ccccc2)cc1` (stereo not given): the AC50 is 1.12 µM (active). On to `COc1ccc(C2/C(=C(/O)c3ccccc3)C(=O)C(=O)N2CC(C)O)c(OC)c1` (stereo not given), for which the AC50 entry was “inactive”. On the same count and under the same terms, the result for `CSCCC(NC=C1C(=O)OC(C)(C)OC1=O)C(=O)O` (stereo not given) reads “inactive”. For the compound `CCCCCCCCN1C(=O)N(C)C(N(O)C(=O)NC)C1(C)C` (stereo not given), the AC50 result is “inactive”. The same measure, in the same setting: the result for `Cn1c(=O)c2c(ncn2CC(COCc2ccccc2Cl)OCc2ccccc2Cl)n(C)c1=O` (stereo not given) reads “inactive”. In the case of `CN1CCN(S(=O)(=O)c2ccc3[nH]cc(C(=O)O)c(=O)c3c2)CC1`, the AC50 result was “inactive”. With `O=C(CCNC(=O)Cn1ccc2ccccc2c1=O)NCCCN1CCN(c2ccc(F)cc2)CC1`, the AC50 result was “inactive”. Same read-out and setting: the value for `O=C(Nc1cccc(OC(=O)c2ccco2)c1)c1ccco1` was 22.4 µM (active); that for `CC(=O)Nc1cccc(N2C(=O)CCC2=O)c1` was “inactive”; that for `CC(C)(C)NS(=O)(=O)c1ccc(NC(=O)C(Sc2ccccc2)c2ccccc2)cc1` (stereo not given) was “inactive”. Consider `CN(C)Cc1ccccc1-c1nccc(N(C)C)n1`, for which the AC50 was 12.6 µM (active). On the same count and under the same terms, the value for `CC1CCc2cc(F)ccc2N1C(=O)CSc1nnc2c(n1)[nH]c1ccc(F)cc12` (stereo not given) was 0.501 µM (active); that for `Cc1ccc(C(=O)Nc2ccccc2Oc2ccccc2)cc1[N+](=O)[O-]` was 12.6 µM (active); that for `Cc1[nH]n(C(C)(C)C)c(=O)c1Sc1ccc(Cl)cc1` was “inactive”. Same read-out and setting: the result for `C=C(C)[C@@H]1CC=C(C(=O)O)CC1` reads “inactive”; that for `O=C(Cn1cnc2ccccc21)NC(c1ccccc1)c1ccccc1`, “inactive”; that for `CCCC(=O)NCCc1c2n(c3ccc(OC)cc13)Cc1ccccc1-2`, 2.51 µM (active). The same measure, in the same setting: the result for `COc1ccccc1CNc1ncnc2ccc(-c3cccnc3)cc12` reads 0.316 µM (active); that for `CN(C)S(=O)(=O)c1ccc(Nc2ccc(O)c3c2C(=O)c2c([N+](=O)[O-])ccc(O)c2C3=O)cc1`, 0.126 µM (active). For the compound `Cn1c(=O)c(-c2ccc(F)cc2)nc2cnc(Oc3ccccc3)nc21`, the AC50 was 0.316 µM (active). Still for that read-out and setting: the result for `CC(C)NC(=O)N1CCCC2(CCN(C(=O)c3cccn3C)CC2)C1` reads “inactive”.
